Potency data for 21 molecules are collected here from PubChem BioAssay (NCATS).

Molecules are shown by their SMILES. Results filed as inconclusive are left out. Activity calls are given as the source filed them. Calls follow the shape of the dose curve; as a rule, active = well fitted cell-killing curve with a large enough effect; inconclusive = small, poorly fitted or top-dose-only effect, or effect the other way; inactive = no such curve, though single readings can be large or run the other way.

Experiment [1] is described as follows: Quantitative High-Throughput drug screen in 47 multiple myeloma cell lines against the NCATS MIPE library collection: XG6_PLB cell viability assay (AID 1919865). Also: nearly all actives have a fitted effect of over 40% in size. In outline:
(§1)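 Cells were exposed to library compounds for 48 hours, after which ATP was measured by CellTiter-Glo. Signal was taken as median relative luminescence units.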

A short description of experiment [2]: Quantitative High-Throughput drug screen in 47 multiple myeloma cell lines against the NCATS MIPE library collection: VP6_DJ cell viability assay (AID 1919867). Also: nearly all actives have a fitted effect of over 40% in size. A digest of the protocol: as §1
A short description of experiment [3]: Quantitative High-Throughput drug screen in 47 multiple myeloma cell lines against the NCATS MIPE library collection: OPM2_DSMZ cell viability assay (AID 1919872). Also: nearly all actives have a fitted effect of over 30% in size. In outline: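 Primary qHTS used for cherry-picking: cells at 500/well, library compounds for 48 h (37C, 5% CO2), luminescent ATP assay.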
Experiment [4] is described as follows: Quantitative High-Throughput drug screen in 47 multiple myeloma cell lines against the NCATS MIPE library collection: UTMC2_PLB cell viability assay (AID 1919868). Also: nearly all actives have a fitted effect of over 55% in size. To be noted: CellTiter-Glo ATP luminescence, 48 h; viability (% of DMSO control): at 45.8 µM (top of the series). A digest of the protocol:
as §1
Background: In ATP-based viability assays light output follows the ATP content of the culture.

Experiment [5] is described as follows: Quantitative High-Throughput drug screen in 47 multiple myeloma cell lines against the NCATS MIPE library collection: PCM6_Riken cell viability assay (AID 1919870). Also: nearly all actives have a fitted effect of over 30% in size. In outline:
as §1

Experiment [6] is described as follows: Quantitative High-Throughput drug screen in 47 multiple myeloma cell lines against the NCATS MIPE library collection: RPMI8226_ATCC cell viability assay (AID 1919871). Also: nearly all actives have a fitted effect of over 30% in size. In outline:
as §1

Experiment [7] is described as follows: Quantitative High-Throughput drug screen in 47 multiple myeloma cell lines against the NCATS MIPE library collection: KMS11_JCRBsus cell viability assay (AID 1919873). Also: nearly all actives have a fitted effect of over 50% in size. In outline:
as §1

Experiment [8] can be described thus: Quantitative High-Throughput drug screen in 47 multiple myeloma cell lines against the NCATS MIPE library collection: KMS28BM_JCRB cell viability assay (AID 1919874). Also: nearly all actives have a fitted effect of over 35% in size. A digest of the protocol:
as §1

Experiment [9] is described as follows: Quantitative High-Throughput drug screen in 47 multiple myeloma cell lines against the NCATS MIPE library collection: PE2_PLB cell viability assay (AID 1919869). Also: nearly all actives have a fitted effect of over 35% in size. In outline: as §1
Experiment [10] in a line: Quantitative High-Throughput drug screen in 47 multiple myeloma cell lines against the NCATS MIPE library collection: XG1_PLB cell viability assay (AID 1919866). Also: nearly all actives have a fitted effect of over 35% in size. A digest of the protocol: as §1
Potency is read from the fitted curve at half-maximal effect.

In the case of `CCCCCCCCCCCC1=C(O)C(=O)C=C(O)C1=O`, the Potency in experiment [1] is 0.372 µM (active); in experiment [2], 2.64 µM (active); in experiment [3], 7.43 µM (active).
Take `COC(=O)N[C@H](C(=O)N1CCC[C@@H]1c1ncc(-c2ccc(-c3ccc(-c4cnc([C@@H]5CCCN5C(=O)[C@@H](NC(=O)OC)C(C)C)[nH]4)cc3)cc2)[nH]1)C(C)C`: the Potency is 26.4 µM (active) in experiment [1]; 26.4 µM (active) in [5]; 20.9 µM (active) in experiment [6]; 26.4 µM (active) in experiment [7]; 20.9 µM (active) in experiment [8]. In addition, the Potency result in experiment [4] was “inactive”.
Turning to `COc1ccc(-n2c(C)c([N+](=O)[O-])c3ccc(O)cc32)cc1`, the Potency result in experiment [1], in experiment [4], in experiment [6] and in experiment [3] was “inactive” each time. For the same molecule, in experiment [9], the Potency was 4.69 µM (active).
As for `COc1cc(Nc2ncc(F)c(Nc3ccc4c(n3)NC(=O)C(C)(C)O4)n2)cc(OC)c1OC`, the Potency in experiment [1] was 1.66 µM (active); in experiment [2] it was 1.66 µM (active); in experiment [9] it was 1.05 µM (active); in [6] it was 4.18 µM (active); in [3] it was 5.9 µM (active). The Potency entry in experiment [8] was “inactive”.
Consider `Cc1c[nH]c(C=C2C(=O)Nc3ccccc32)c1CCC(=O)O`, for which the Potency entry in experiment [1] and in experiment [6] was “inactive” each time. The Potency in [5] was 20.9 µM (active); in experiment [7], 33.2 µM (active).
With `CO[C@H]1C[C@@H]2CC[C@@H](C)[C@@](O)(O2)C(=O)C(=O)N2CCCC[C@@H]2C(=O)O[C@H]([C@@H](C)C[C@@H]2CC[C@H](O)[C@H](OC)C2)CC(=O)[C@H](C)C=C(C)[C@@H](O)[C@@H](OC)C(=O)[C@H](C)C[C@H](C)C=CC=CC=C1C`, the Potency result in experiment [1] and in experiment [3] was “inactive” throughout.
`COC[C@@H](c1ccc(C(F)(F)F)cc1)N1CCN(C2(C)CCN(C(=O)c3c(C)ncnc3C)CC2)C[C@H]1C`: the Potency in experiment [1] is 16.6 µM (active); in [2], 23.5 µM (active); in [5] it was 20.9 µM (active). The Potency entry in experiment [6], in experiment [7] and in experiment [8] was “inactive” each time.
For the molecule `COc1ncc(-c2ccc3nccc(-c4ccnnc4)c3c2)cc1NS(=O)(=O)c1ccc(F)cc1F`, the Potency in experiment [1] is 0.0187 µM (active); in experiment [5] it was 0.0332 µM (active); in [3] it was 0.0026 µM (active).
Consider `NC1=N[C@@]2(c3cc(NC(=O)c4ccc(F)cn4)ccc3F)COC[C@@H]2CS1`, for which the Potency in experiment [1] is 3.72 µM (active); in experiment [9], 23.5 µM (active); in [5] it was 11.8 µM (active); in [7], 23.5 µM (active); in experiment [8] it was 18.7 µM (active). In addition, the Potency entry in experiment [6] is “inactive”.
In the case of `O=C(NC1CCOCC1)c1ccc(-c2cc(-c3cn[nH]c3-c3ccccn3)ccn2)cc1`, the Potency result in [1], in experiment [9], in experiment [5], in experiment [7] and in experiment [8] was “inactive” in each case.
For `CC(C)C(C)C=CC(C)C1CCC2C3=CC=C4CC(O)CCC4(C)C3CCC21C` (configuration not stated), the Potency entry in [1], in experiment [2], in experiment [9], in experiment [5], in [6] and in experiment [3] was “inactive” throughout. Moreover, in experiment [7], the Potency entry was “inactive”.
Consider `O=C(NCc1ccncc1)C12C[C@H]3C[C@@H](C1)CC(c1ccc(Cl)cc1)(C3)C2`, for which the Potency was 4.69 µM (active) in experiment [1], 29.6 µM (active) in experiment [6], 14.8 µM (active) in experiment [7] and 18.7 µM (active) in [8].
Consider `N[C@H](CSC(c1ccccc1)(c1ccccc1)c1ccccc1)C(=O)O`, for which the Potency is 6.62 µM (active) in experiment [1]; 10.5 µM (active) in [2]; 9.35 µM (active) in experiment [4]; 20.9 µM (active) in [3]; 4.18 µM (active) in experiment [7].
`C[C@H](NC(=O)C(=O)Nc1ccccc1C(C)(C)C)C(=O)N[C@@H](CC(=O)O)C(=O)COc1c(F)c(F)cc(F)c1F`: the Potency result in experiment [10], in [2], in [9] and in [8] was “inactive” throughout. The Potency in experiment [6] was 14.8 µM (active).
On to `OC[C@H]1O[C@@H](n2cnc3c2NC=NC[C@@H]3O)C[C@H]1O`, for which the Potency in experiment [2] was 14.8 µM (active); in [9], 11.8 µM (active). The Potency result in experiment [4], in experiment [6] and in experiment [3] was “inactive” throughout.
`CN(C)CCC=C1c2ccccc2COc2ccc(CC(=O)O)cc21`: the Potency in experiment [10] was 20.9 µM (active). Further, the Potency result in experiment [9], in experiment [5], in [6], in [3], in [7] and in experiment [8] was “inactive” each time.
Regarding `COc1ccc2cc(-c3nc(-c4ccc(S(C)=O)cc4)[nH]c3-c3ccncc3)ccc2c1` (configuration not stated), the Potency in experiment [10] is 23.5 µM (active); in experiment [9], 14.8 µM (active); in [7], 23.5 µM (active). Moreover, the Potency result in [3] is “inactive”.
Regarding `Nc1ncnc2ccccc12`, the figures for the Potency in [10] and in experiment [5] were 7.43 µM (active) and 20.9 µM (active), respectively. The Potency result in experiment [2], in [3], in experiment [7] and in experiment [8] was “inactive” throughout.
Turning to `C=C1C(=O)OC2C=C(C)CCC=C(C)CCC12` (configuration not stated), the Potency in experiment [10] was 16.6 µM (active); in [2], 8.33 µM (active); in experiment [9], 16.6 µM (active); in experiment [5] it was 18.7 µM (active); in [3], 20.9 µM (active); in experiment [7], 20.9 µM (active). Also, in [8], the Potency was 18.7 µM (active).
As for `NS(=O)(=O)c1ccc(NC2=CC(=O)c3ccccc3C2=O)cc1`, the results for the Potency in [2] and in [9] were 5.9 µM (active) and 14.8 µM (active), respectively. Further, the Potency entry in [6], in [3] and in experiment [8] was “inactive” each time.
On to `O=C(O)c1c(Cl)c(Cl)c(Cl)c(Cl)c1-c1c2cc(I)c(=O)c(I)c-2oc2c(I)c(O)c(I)cc12`, for which the Potency was 5.9 µM (active) in experiment [10]; 14.8 µM (active) in experiment [2]; 6.62 µM (active) in [9]; 6.62 µM (active) in experiment [5]; 9.35 µM (active) in experiment [6]; 6.62 µM (active) in experiment [7].
